# Results: PubChem BioAssay AID651820 (National Center for Advancing Translational Sciences (NCATS), 2012)
# Screen size: about 340,000 compounds; about 12,000 (3.5%) were called active. Not shown: some 18% with an inconclusive outcome. This is one part of a sample in which actives are shown more often than they occur. Values without a mark were called inactive. Calls come from the whole dose curve; as a rule, active = well fitted inhibition curve with a large enough effect; inconclusive = small, poorly fitted or top-dose-only effect, or another doubt; inactive = no such curve, though single readings can be large or run the other way.
# Assay: qHTS Assay for Inhibitors of Hepatitis C Virus (HCV)
# Conditions: Huh7.5.1 HCVcc-Cre infection, luciferase reporter, 44 h; series mostly up to 41.8 µM; activity change, negative = inhibition: at the top concentration
# Procedure, shortened: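 Luciferase read-out (15 sec integration) after a 15 min room-temperature substrate step quantifies HCVcc-Cre infection. Cells, 1,000 per well, had compound added 4 h post-plating, then virus at ~0.5 moi, and were cultured 44 h.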
# % is set by controls: 0 for no effect and ±100 for the full control effect; potency is the fitted concentration of half-maximal effect.
Structure (SMILES),"activity change, negative = inhibition",Potency
Cn1nc(C(F)(F)F)c(C(=O)Nc2cccc(C(F)(F)F)c2)c1SCc1ccc(Cl)cc1,,10 µM (active)
N#C/C(=C1/CCCN1)c1ccccn1,-11.2%,
CCN(C[C@H]1N[C@@](CC)(C(=O)OC)[C@H]2C(=O)N(Cc3ccccc3)C(=O)[C@@H]12)S(=O)(=O)c1ccccc1,-2.21%,
CCOC(=O)C1=C(c2ccccc2)NC(=O)NC1c1cc(OCC)c(O)c([N+](=O)[O-])c1 (stereo not drawn),3.05%,
COc1cc(/C=C/C(=O)OCC(=O)NCCCc2ccccc2)ccc1O,-14.3%,
O=C(CSc1nc2[nH]ncc2c(=O)[nH]1)Nc1ccc(F)cc1,1.89%,
O=C(CC1SC(N2CCCC2)=NC1=O)Nc1ccc(C(=O)NCCc2ccc(F)cc2)cc1 (stereo not drawn),6.88%,
COc1ccc(OC)c(/C=N/NC(=O)c2ccc[n+](CC(=O)c3ccccc3)c2)c1,-14.2%,
COc1ccc(S(=O)(=O)N2CCOC2CNC(=O)C(=O)NCc2ccncc2)cc1C (stereo not drawn),-10.5%,
CC1CCCCC1NCC(=O)Nc1ccccc1C(=O)Nc1ccccc1 (stereo not drawn),,0.891 µM (active)
CC1(C)O[C@@H]2[C@H](O1)[C@@H](COS(=O)(=O)O)O[C@H]2n1cnc2c(=O)[nH]cnc21,-18%,
O=C(NCCc1ccc(F)cc1)c1ccc2nccnc2c1,-8.35%,
COc1ccccc1N1CC(O)=C(c2nc3ccccc3s2)C1=N,,11.2 µM (active)
COC(=O)C1=C(C)NC(=S)NC1c1ccc(OCC(=O)N2CC(C)OC(C)C2)c(OC)c1 (stereo not drawn),10.3%,
CC12CCCCC1=CC(=O)CC2 (stereo not drawn),9.2%,
COc1ccccc1CNC(=O)c1ccc(N(C)S(=O)(=O)c2ccc(C)cc2)cc1,10.7%,
CN(C)C(=O)CCc1ccc2c3c([nH]c2c1)[C@]1(C)[C@@H](C(=O)N2CCCCC2)C[C@H](CC(=O)NCCC2=CCCCC2)C(=O)N1CC3,7.48%,
CC1CC2=C(CC1/C=N/NC(N)=S)C(C)(C)CCC2 (stereo not drawn),,6.31 µM (active)
CN(Cc1cccs1)C(=O)CN1C(=O)c2ccccc2S1(=O)=O,33.4%,
C=CC[C@@H](CC(=O)NCCO)C(=O)N[C@H](C)COC(=O)[C@@H](CC=C)CC(=O)OC(C)(C)C,4.28%,
N/C(=N\OC(=O)CCc1ccccc1)c1cccnc1,-0.933%,
C/[N+]([O-])=C\c1ccc([N+](=O)[O-])o1,-3.61%,
CCc1noc(C)c1C(=O)N1CCCSC1=Nc1ccccc1OC,9.92% [at 8.37 µM],
CCCc1cc(=O)[nH]c(SCC(=O)c2cc(C)n(CCC)c2C)n1,-2.25%,

Structure (SMILES),"activity change, negative = inhibition",Potency
CN(C(=O)CSc1cccc[n+]1[O-])C1CCCCC1,0.125%,
OCCNc1nc(Nc2ccc(Cl)c(Cl)c2)nc2ccccc12,,10 µM (active)
N#CC1(Nc2ccc(-c3ccc(Cl)cc3)cc2)CCCC1,6.18%,
O=C1OC(Cc2ccccc2)C(c2ccccc2)C1=O (stereo not drawn),25.4%,
CCCNc1ncnc2sc(C)c(C)c12,,8.91 µM (active)
CC(C)C[C@H]1CN([C@@H](CC(C)C)CN2CCC[C@@H]2CN2C(=O)C(=O)NC[C@@H]2Cc2ccccc2)C(=O)C(=O)N1CCc1ccccc1,-8.5%,
Cc1cc(C(=O)O)ccc1[N+](=O)[O-],38.5%,
O=C1CCCN2N=C(SCC(=O)Nc3ccc(Br)cc3)SC2=N1,2.91%,
CC(=O)Nc1ccc(NC(=O)CSC2=NS(=O)(=O)c3ccccc3N2)cc1,-2.83%,
CC/C(=N\NC(=S)NC(C)C)c1ccc(OC(F)F)cc1,,10 µM (active)
CCN(CC(=O)Nc1ccccc1C(F)(F)F)C(=O)C1CCN(C(=O)Nc2ccccc2)CC1,1.26%,
C=CC[n+]1c(-c2ccc(C)cc2)csc1NNC(=O)Nc1ccccc1,,5.62 µM (active)
COc1ccccc1NC(=O)N(O)C1(C#N)CCCCC1,16.3%,
CCCS(=O)(=O)N1CCCC(C(=O)N2CCN(c3ccccc3)CC2)C1 (stereo not drawn),-7.58%,
O=C(COC(=O)COc1cc(Cl)c(Cl)cc1Cl)NC1CC1,0.0616%,
O=C(Nc1nnc(-c2ccccc2)o1)c1cc(-c2cccs2)nc2ccccc12,-12.9%,
C=C(C)COc1ccc(-c2nc(N)ncc2-c2ccccc2OC)c(O)c1,,10 µM (active)
CC(OC(=O)Cc1ccc(F)cc1)C(=O)N1CCc2ccccc21 (stereo not drawn),13.6%,
CCc1nnc(NS(=O)(=O)c2ccc(NC(=O)c3cccc(OC(F)(F)C(F)F)c3)cc2)s1,14.1%,
COc1ccc(CCNC(=O)CSc2nc3[nH]ncc3c(=O)n2-c2cccc(C(F)(F)F)c2)cc1OC,-14.3%,
CC(C)(CNC(=O)Cc1ccc(Cl)cc1Cl)N1CCOCC1,8.66%,
O=C(COC(=O)c1ccc2ncsc2c1)Nc1ccc(Cl)cc1,7.39%,
CC(=O)Nc1ccc(-c2csc(NC=C3C(=O)OC(C)(C)OC3=O)n2)cc1,-9.72%,
O=C(NCc1ccc2c(c1)OCO2)c1cc([N+](=O)[O-])ccc1N1CCOCC1,-18.5%,
